# Assay outcomes deposited in PubChem by The Scripps Research Institute Molecular Screening Center.
# The list is not random: actives were taken first. Their share in the collection is about 2.4%.
# ULK1 primary – blocks human autophagy kinase ULK1. AlphaScreen Atg13 phosphorylation by ULK1, luminescence. inhibition, % at 5.96 µM. hit rate 1.9% among 30,000; in the data active means inhibition above about 43%;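 further: 0% = median of compound wells and 100% = no enzyme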
# ASK1 inh – human ASK1 kinase inhibition, primary screen. hit rate 0.99% among 22,000. inhibition, % at 7.44 µM. AID 1159602. Q99683. AlphaScreen MKK6 phosphorylation by ASK1, luminescence; in the data active means inhibition above about 35%;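 further: 0% = median of compound wells and 100% = no enzyme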
# AlphaScreen intf – counter-screen for ASK1 inhibitors: AlphaScreen optical interference; shares compounds with ASK1 inh; AlphaScreen TruHits beads, signal interference counterscreen; IC50, µM; hit rate 20% among 220; AID 1159604;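 active means IC50 of 10 µM or lower in the counterscreen; inactive means IC50 above 10 µM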;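 further: loss of AlphaScreen light from TruHits beads alone with no ASK1 enzyme present; potency of signal reduction so a low IC50 flags an assay artifact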
# * marks the source's active call; other numbers are inactive results; i = inactive; . = no result shown; ! = not confirmed by another sample.
SMILES,ULK1 primary,ASK1 inh,AlphaScreen intf
OC1CCC(Nc2cc(NC3CCN(Cc4ccccc4)CC3)ncn2)CC1 (configuration not stated),1,-5,.
COc1cc(Nc2nc(-c3c(C)noc3C)nc3c2ncn3Cc2ccc(C(F)(F)F)cc2)cc(OC)c1OC,-46,37*,>27
O=C1CCCN1CCCNc1nc(Nc2ncccn2)nc2nc[nH]c12,6,-18,.
COc1cc(N2CCOCC2)ccc1Nc1cc(Nc2ccccn2)c(C(F)(F)F)cn1,39,25,.
CN1CCN(c2ncn(-c3ccc(Nc4nccc(-c5cc(C#N)cc(N6CCC(O)CC6)c5)n4)cc3)n2)CC1,-51,41*,>19
COc1ccc(CCNc2cc(-c3ccc(OC)cc3)ncn2)cc1,-22,-11,.
COc1ccc(CCNc2nc(NC3CCC(O)CC3)nc3c2ncn3-c2ccsc2)cc1 (configuration not stated),-2,4,.
Cc1nc(C)n(-c2ccc(Nc3nccc(-c4cccc(-n5cncn5)c4)n3)cc2)n1,12,48*,>19
COc1ccc(CCNC(=O)c2cncc(-c3ccc(C(N)=O)cc3)c2)cc1,3,-4,.
